Source: PubChem BioAssay (Tox21)
Records with an inconclusive call do not appear. Entries that show only a call come without a potency. The source made the active and inactive calls. Unless noted, the call rests on the fitted dose curve; in most records, active means well fitted curve in the direction sought with a large enough effect in the repeat runs; inconclusive means weak or mixed curves; inactive means no such curve, though single readings can be large; an effect the other way counts as inactive or inconclusive.

Legend:
[1] = qHTS assay for small molecules that induce genotoxicity in human embryonic kidney cells expressing luciferase-tagged ATAD5 (AID 651632); further: nearly all actives have a fitted effect of over 15% in size
Procedure, shortened: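 HEK293T cells carrying luciferase-tagged ATAD5 were given compound or DMSO vehicle and incubated 16 hr at 37C, 5% CO2. Luciferase activity was read after 30 min at room temperature with Amplite; a rise signals genotoxic stress.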

[2] = qHTS assay for small molecule agonists of the p53 signaling pathway - cell viability (AID 651633; calls by dose curve;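 further: p53RE-bla HCT reporter cells with a stable beta-lactamase p53 reporter; nearly all actives have a fitted effect of over 30% in size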)
Procedure, shortened: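 p53RE-bla cells were treated with compound for 16 hours at 37 C. Cytotoxicity was then measured as CellTiter-Glo luminescence after 30 min at room temperature.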

[3] = qHTS assay for small molecules that induce genotoxicity in human embryonic kidney cells expressing luciferase-tagged ATAD5 - cell viability (AID 651634; calls by dose curve; further: nearly all actives have a fitted effect of over 25% in size)
Procedure, shortened: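 HEK293T cells carrying luciferase-tagged ATAD5, 2,000 cells/well, exposed to compound for 15.5 hr at 37C. Viability read as live-cell protease activity by CellTiter-Fluor fluorescence after 30 min at 37C.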

[4] = qHTS assay for small molecule disruptors of the mitochondrial membrane potential (AID 720635); further: potency means the concentration at half of the fitted maximal effect
Procedure, shortened: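 HepG2 cells exposed to compound 1 hr at 37C, then Mito-MPS dye 30 min. Ratio read of aggregate (540/590 nm) versus monomer (490/535 nm) fluorescence.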

[5] = qHTS assay to test for compound auto fluorescence at 590 nm (red) in HepG2 cells (AID 720674)
Procedure, shortened: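 Seeding: 2,000 HepG2 cells/well, MEM/10% FBS, overnight 37 C. Dosing: compound vs DMSO. Incubation: 1 hr, 37 C, 5% CO2. Read: fluorescence 540 ex/590 em, Rose Bengal sodium as red reference.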

[6] = qHTS assay to test for compound auto fluorescence at 535 nm (green) in HepG2 cells (AID 720675)
[7] = qHTS assay to test for compound auto fluorescence at 460 nm (blue) in HEK293 cells (AID 720678)
Procedure, shortened: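 Intrinsic compound fluorescence is recorded in live HEK293 cultures after overnight incubation at 37C, 5% CO2, using excitation 405 nm and emission 460 nm. Values are referenced to triamterene.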

[8] = qHTS assay to test for compound auto fluorescence at 535 nm (green) in HEK293 cells (AID 720680)
[9] = qHTS assay to test for compound auto fluorescence at 460 nm (blue) in HEK293 cell free culture (AID 720681)
Procedure, shortened: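 Compounds were added to cell-free DMEM with 10% FBS and fluorescence read directly. The blue channel used 405 nm excitation and 460 nm emission, with triamterene as the reference fluorophore.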

[10] = qHTS assay to test for compound auto fluorescence at 535 nm (green) in HEK293 cell free culture (AID 720682)
Procedure, shortened: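 Measurement is a direct plate read of green fluorescence (485 nm in, 535 nm out) after compound addition to serum-supplemented DMEM lacking cells, with fluorescein used to express intensities.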

[11] = qHTS assay to test for compound auto fluorescence at 590 nm (red) in HEK293 cell free culture (AID 720683)
Procedure, shortened: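 Cell-free wells of DMEM with 10% FBS received compound, and intrinsic fluorescence was read at excitation/emission 540/590 nm. Values expressed as equivalence to Rose Bengal sodium.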

[12] = qHTS assay to test for compound auto fluorescence at 590 nm (red) in HepG2 cell free culture (AID 720684)
Procedure, shortened: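 Compounds are added to culture medium (MEM, 10% FBS) lacking cells, then fluorescence is read at excitation 540 nm, emission 590 nm, with Rose Bengal sodium as the equivalency standard.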

[13] = qHTS assay to test for compound auto fluorescence at 460 nm (blue) in HepG2 cell free culture (AID 720685)
Procedure, shortened: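 Compound (23 nL) or DMSO pinned into cell-free MEM with 10% FBS; blue fluorescence read at 405/460 nm excitation/emission, expressed as auto-fluorescence equivalency to triamterene.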

[14] = qHTS assay to test for compound auto fluorescence at 535 nm (green) in HepG2 cell free culture (AID 720686)
[15] = qHTS assay to test for compound auto fluorescence at 460 nm (blue) in HepG2 cells (AID 720687)
Procedure, shortened: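 HepG2 cells in MEM with 10% FBS, attached overnight at 37 C, were exposed to compound or DMSO for 1 hr at 37 C, 5% CO2. Blue fluorescence was read at 405/460 nm, with triamterene as reference fluorophore.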

[16] = qHTS assay for small molecule disruptors of the mitochondrial membrane potential - cell viability (AID 720634; calls by dose curve;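 further: human HepG2 liver cancer cells; nearly all actives have a fitted effect of over 20% in size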)
Procedure, shortened: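 HepG2 cells, 2,000 per well, attached overnight, then treated 1 hr at 37 C, 5% CO2. Viability read as ATP by CellTiter-Glo luminescence after 30 min at room temperature. Read in the same wells as the m-MPI membrane-potential dye assay.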

[17] = qHTS assay to test for compound auto fluorescence at 590 nm (red) in HEK293 cells (AID 720679)
Procedure, shortened: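 Red autofluorescence, HEK293 cells: 2,000 cells/well; attach 4-5 hr 37C; add 23 nL cpd or DMSO; incubate o/n 37C 5% CO2; read Ex540/Em590; Rose Bengal sodium reference.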

[18] = target: Glucocorticoid receptor (Homo sapiens) (UniProt P04150); experiment: qHTS assay to identify small molecule agonists of the glucocorticoid receptor (GR) signaling pathway (AID 720691; active means well fitted activation curve with a large enough effect in the signal ratio in the repeat runs, not every such curve was filed as active; the % refers to the signal ratio); settings: GR-bla HeLa, beta-lactamase reporter ratio, 18 h; activation: at 62.4 µM (top of the series)
Procedure, shortened: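 GR-bla HeLa cells carrying a GRE-driven beta-lactamase reporter, exposed to compounds for 18 h at 37 C. Reporter activation read as fluorescence after 2 h with LiveBLAzer B/G FRET substrate at room temperature.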

[19] = target: Glucocorticoid receptor (Homo sapiens) (UniProt P04150); experiment: qHTS assay to identify small molecule antagonists of the glucocorticoid receptor (GR) signaling pathway (AID 720692; active means well fitted inhibition curve with a large enough effect in the signal ratio in the repeat runs, not every such curve was filed as active; the % refers to the signal ratio)
Procedure, shortened: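 GR-bla HeLa cells carrying a GRE-driven beta-lactamase reporter received compound after 4 h plating, then dexamethasone (5 nM final). After 18 h at 37C, the FRET substrate was loaded for 2 h at room temperature and fluorescence read.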

Sequence of Glucocorticoid receptor (Homo sapiens) (P04150 whole entry, looked up): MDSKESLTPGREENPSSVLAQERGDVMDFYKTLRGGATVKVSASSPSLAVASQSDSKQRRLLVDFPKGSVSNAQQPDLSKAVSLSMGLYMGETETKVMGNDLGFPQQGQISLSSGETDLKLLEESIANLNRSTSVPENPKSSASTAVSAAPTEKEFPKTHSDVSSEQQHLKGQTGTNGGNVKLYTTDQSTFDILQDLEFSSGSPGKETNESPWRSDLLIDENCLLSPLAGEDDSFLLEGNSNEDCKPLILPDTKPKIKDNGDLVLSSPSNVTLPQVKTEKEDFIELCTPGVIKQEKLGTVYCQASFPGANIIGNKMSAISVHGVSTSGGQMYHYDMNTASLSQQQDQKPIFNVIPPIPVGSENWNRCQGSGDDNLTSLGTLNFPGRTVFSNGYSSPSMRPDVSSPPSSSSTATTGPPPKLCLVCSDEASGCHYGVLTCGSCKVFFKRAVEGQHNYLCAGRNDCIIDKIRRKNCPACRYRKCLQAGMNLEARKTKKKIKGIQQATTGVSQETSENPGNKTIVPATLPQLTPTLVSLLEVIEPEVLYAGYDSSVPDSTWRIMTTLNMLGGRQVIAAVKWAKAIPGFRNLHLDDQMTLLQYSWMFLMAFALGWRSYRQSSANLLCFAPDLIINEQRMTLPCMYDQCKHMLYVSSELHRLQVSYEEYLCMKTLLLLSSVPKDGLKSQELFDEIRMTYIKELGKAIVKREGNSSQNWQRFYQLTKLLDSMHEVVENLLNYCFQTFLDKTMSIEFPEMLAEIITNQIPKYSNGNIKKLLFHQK

With `CC1(C)C(C=C(Cl)Cl)C1C(=O)OC(C#N)c1ccc(F)c(Oc2ccccc2)c1` (stereo unspecified) the Potency [1] was “inactive”, the Potency [2] was “inactive” and the Potency [3] was “inactive”. The Potency [4] was 54.5 µM (active), the outcome [5] was “inactive” and the Potency [6] was “inactive”. The Potency [7] was “inactive”, the outcome [8] was “inactive” and the Potency [9] was “inactive”. For the same compound, the outcome [10] was “inactive”, the outcome [11] was “inactive” and the outcome [12] was “inactive”. The Potency [13] was “inactive”, the Potency [14] was “inactive” and the Potency [15] was “inactive”.

For `c1cc[n+]2c(c1)-c1cccc[n+]1CC2`, the Potency [1] was “inactive”, the Potency [2] was “inactive” and the Potency [16] was “inactive”. For the same compound, the Potency [4] was “inactive”, the outcome [5] was “inactive” and the Potency [6] was “inactive”. The Potency [7] was “inactive”, the outcome [17] was “inactive” and the Potency [9] was “inactive”. The outcome [11] was “inactive”, the outcome [12] was “inactive” and the Potency [13] was “inactive”. For the same compound, the Potency [14] was “inactive”, the Potency [15] was “inactive” and the Potency [18] was “inactive”. The Potency [19] was “inactive”.

With `COc1cnc(OC)n2nc(NS(=O)(=O)c3c(OCC(F)F)cccc3C(F)(F)F)nc12` the Potency [1] was “inactive”, the Potency [2] was “inactive” and the Potency [3] was “inactive”. For the same compound, the Potency [16] was “inactive”, the Potency [6] was “inactive” and the Potency [7] was “inactive”. For the same compound, the outcome [17] was “inactive”, the Potency [9] was “inactive” and the outcome [10] was “inactive”. The outcome [11] was “inactive”, the outcome [12] was “inactive” and the Potency [13] was “inactive”. For the same compound, the Potency [14] was “inactive”, the Potency [15] was “inactive” and the Potency [18] was “inactive”. The Potency [19] was “inactive”.

With `Clc1cc(Cl)c(-c2cc(Cl)c(Cl)cc2Cl)cc1Cl` the Potency [1] was “inactive”, the Potency [2] was “inactive” and the Potency [3] was “inactive”. The Potency [16] was “inactive”, the Potency [6] was “inactive” and the Potency [7] was “inactive”. The outcome [8] was “inactive”, the Potency [9] was “inactive” and the outcome [10] was “inactive”. The outcome [11] was “inactive”, the outcome [12] was “inactive” and the Potency [14] was “inactive”. The Potency [15] was “inactive”, the Potency [18] was “inactive” and the Potency [19] was “inactive”.

For `CCC(C)Nc1c([N+](=O)[O-])cc(C(C)(C)C)cc1[N+](=O)[O-]` (stereo unspecified), the Potency [1] was “inactive”, the Potency [2] was “inactive” and the Potency [3] was “inactive”. The Potency [6] was “inactive”, the Potency [7] was “inactive” and the outcome [17] was “inactive”. For the same compound, the outcome [8] was “inactive”, the Potency [9] was “inactive” and the outcome [10] was “inactive”. For the same compound, the outcome [11] was “inactive”, the outcome [12] was “inactive” and the Potency [13] was “inactive”. The Potency [15] was “inactive”, the Potency [18] was “inactive” and the Potency [19] was “inactive”.

In the case of `CCCCCCCc1ccc(O)cc1`, the Potency [1] is reported as “inactive”, the Potency [2] is reported as “inactive” and the Potency [3] is reported as “inactive”. For the same compound, the Potency [4] was 7.7 µM (active), the outcome [5] was “inactive” and the Potency [6] was “inactive”. For the same compound, the Potency [7] was “inactive”, the outcome [17] was “inactive” and the Potency [9] was “inactive”. The outcome [10] was “inactive”, the outcome [11] was “inactive” and the outcome [12] was “inactive”. The Potency [13] was “inactive”, the Potency [14] was “inactive” and the Potency [15] was “inactive”. For the same compound, the Potency [18] was “inactive”.

In the case of `CCOP(=S)(OCC)SC(CCl)N1C(=O)c2ccccc2C1=O` (stereo unspecified), the Potency [1] is reported as “inactive”, the Potency [2] is reported as “inactive” and the Potency [3] is reported as “inactive”. The outcome [5] was “inactive”, the Potency [6] was “inactive” and the Potency [7] was “inactive”. For the same compound, the outcome [17] was “inactive”, the outcome [8] was “inactive” and the Potency [9] was “inactive”. The outcome [10] was “inactive”, the outcome [11] was “inactive” and the outcome [12] was “inactive”. For the same compound, the Potency [13] was “inactive”, the Potency [14] was “inactive” and the Potency [15] was “inactive”.

With `Nc1c(Cl)c(Cl)c(Cl)c(Cl)c1Cl` the Potency [1] was “inactive”, the Potency [2] was “inactive” and the Potency [3] was “inactive”. The Potency [6] was “inactive”, the Potency [7] was “inactive” and the outcome [17] was “inactive”. For the same compound, the outcome [8] was “inactive”, the outcome [10] was “inactive” and the outcome [11] was “inactive”. For the same compound, the outcome [12] was “inactive”, the Potency [13] was “inactive” and the Potency [14] was “inactive”. For the same compound, the Potency [15] was “inactive”.
